Source: PubChem BioAssay
Most compounds without a hit are left out; they make up all but 3.6% or so of the library.
KKLEB tox: counter-screen for CF NF-kB inhibitors: cytotoxicity; KKLEB CF airway cells viability, ATPlite luminescence, overnight; active compounds read low; cells stimulated with P. aeruginosa culture filtrate; activity change (cytotoxicity), % at 5 µM; 0.36% of 360,000 active; AID 602141;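 active = corrected activity change at or below -50% at 5 µM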
Mdm2 MdmX PPI: human Mdm2/MdmX binding inhibition; SaOS-2 split-luciferase Mdm2/MdmX complementation, luminescence; O15151+Q00987; inhibition, % at 8 µM; AID 485346; 3% of 330,000 active;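 active = inhibition of at least 50% at 8 µM in the primary screen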
HSP90 inh: blocks HSP90-mediated luciferase refolding in reticulocyte lysate. Rabbit reticulocyte lysate, luciferase refolding luminescence, 3 h. 0.91% of 290,000 active. inhibition, % at 5.6 µM. AID 1789;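 active = inhibition above the screen-wide mean plus 3 SD, computed separately per campaign, cut at about 16% in these data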;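 note: inhibitors lower the luminescence because luciferase stays unfolded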
CF NFkB inh: cystic fibrosis NF-kB activation inhibition; inhibition, % at 5 µM; AID 588850; KKLEB NF-kB-GFP reporter, PAF-induced, GFP fluorescence overnight; 0.86% of 360,000 active;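 active = at least 50% inhibition at 5 µM, scaled per plate between neutral and stimulator controls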;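 note: PAF is a Pseudomonas aeruginosa culture filtrate used as stimulus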
LGR2 antag: blocks bursicon-induced cAMP signaling via Drosophila LGR2; HEK293 LGR2, CRE-luciferase, bursicon-stimulated, 4 h; inhibition, % at 9.99 µM; 0.35% of 380,000 active; AID 720647;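 active = drop in luminescence signal, shown as inhibition above about 50% in the replicate tests, limit read from the data, passing the limit was not always enough; inconclusive = probably only some replicates passing the limit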;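 note: agonist challenge used bursicon conditioned medium at about half maximal strength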
Peg3 promoter: inhibitors of Peg3 promoter | HeLa PEG-Prom luciferase reporter, luminescence, overnight | inhibition, % at 20 µM | 1.7% of 360,000 active | AID 588405;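 active = inhibition of at least 50% at 20 µM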
HSP90 inh confirm: confirmation of HSP90 inhibitors | shares compounds with HSP90 inh | rabbit reticulocyte lysate, luciferase refolding luminescence, 3 h | inhibition, % at 5.9 µM | 64% of 2,300 active; in the data active = inhibition above about 18%
FLuc counter: counter-screen for HSP90 inhibitors: inhibitors of firefly luciferase. shares compounds with HSP90 inh. purified native firefly luciferase, luminescence. inhibition, % at 5.9 µM. 48% of 2,300 active;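 active = inhibition above the mean inhibition of all tested sample wells plus 3 SD, cut at about 10% in these data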
Target sequence (P08659 whole entry, looked up): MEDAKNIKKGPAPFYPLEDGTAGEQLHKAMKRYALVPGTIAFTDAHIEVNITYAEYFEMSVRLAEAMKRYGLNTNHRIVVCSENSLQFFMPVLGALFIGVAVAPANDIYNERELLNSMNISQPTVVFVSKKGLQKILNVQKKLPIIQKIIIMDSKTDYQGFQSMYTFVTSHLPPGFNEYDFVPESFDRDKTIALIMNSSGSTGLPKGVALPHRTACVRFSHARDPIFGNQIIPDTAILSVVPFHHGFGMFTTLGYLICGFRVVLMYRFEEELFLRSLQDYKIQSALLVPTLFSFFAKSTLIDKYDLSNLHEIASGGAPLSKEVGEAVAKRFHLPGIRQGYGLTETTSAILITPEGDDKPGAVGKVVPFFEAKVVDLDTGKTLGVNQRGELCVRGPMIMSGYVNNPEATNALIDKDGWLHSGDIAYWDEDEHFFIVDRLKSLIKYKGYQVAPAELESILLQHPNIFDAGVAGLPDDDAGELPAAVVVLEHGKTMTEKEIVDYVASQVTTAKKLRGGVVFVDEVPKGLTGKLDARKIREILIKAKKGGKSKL
A number is an active result; – = inactive; ? = inconclusive; · = not tested or not shown.

SMILES	KKLEB tox	Mdm2 MdmX PPI	HSP90 inh	CF NFkB inh	LGR2 antag	Peg3 promoter	HSP90 inh confirm	FLuc counter
CCc1ccc(N=C2NC(=O)/C(=C/c3cc(OC)c(OC)c(OC)c3)S2)cc1	–	–	–	–	–	–	·	·
Cc1c(C(=O)O)cccc1-n1c(C)cc(C=O)c1C	–	–	22	–	–	–	19	–
O=C(Nc1nnc(SCC(=O)N2CCCCC2)s1)c1ccc(F)cc1F	–	–	51	–	–	–	–	–
CC1CN(c2ncc(/C=N/NC(=O)c3ccccc3O)s2)CC(C)O1 (configuration not stated)	–	–	–	–	–	–	·	·
Cc1ccc(S(=O)(=O)N(C)C[C@H]2OCCCC[C@@H](C)Oc3ccc(NS(=O)(=O)c4c(C)noc4C)cc3C(=O)N([C@@H](C)CO)C[C@@H]2C)cc1	·	·	·	·	–	·	·	·
O=C(O)c1cccc(Nc2ccnc(Nc3cccc(C(=O)O)c3)n2)c1	–	–	37	–	90	–	40	58
COc1cc(/C=N\Nc2nc3ccccc3[nH]2)cc(OC)c1OC	–	–	–	–	·	–	·	·
Cc1ccc(C(=O)N/C(=C\c2sccc2C)C(=O)NCc2ccco2)cc1	–	–	25	–	·	–	–	–
O=C(NCCc1ccccc1)c1ccccc1Cl	–	–	43	–	58	–	58	50
COCC(C)N=C1NN=C(c2cc(C)n(Cc3ccccc3Cl)c2C)CS1 (configuration not stated)	–	–	34	–	–	–	65	55
COc1ccc(-n2ncc3c(NC(C)C)ncnc32)cc1	–	–	17	–	·	–	43	31
On1ccccc1=S	–	·	·	–	–	100.4	·	·
COc1ccc(C(=O)c2sc(Nc3ccccc3)c(C(=O)Nc3ccc(OC)c(OC)c3)c2N)cc1	–	–	–	–	·	–	·	·
Cc1ccc(S(=O)(=O)Nc2ccc3c(c2)C(=O)N([C@@H](C)CO)C[C@H](C)[C@H](CN(C)S(=O)(=O)c2ccccc2)OCCCC[C@@H](C)O3)cc1	·	·	·	·	–	·	·	·
Cc1ccc(C(=O)Nc2ccc3c(c2)OCCO3)cc1	–	–	58	–	67	–	75	63
COc1cccc(/C=C2\SC(=O)NC2=O)c1OCc1ccc(C(=O)O)cc1	–	–	23	–	–	–	–	–
O=C(CSc1nc2ccccc2c(=O)n1NC(=O)c1ccccc1)c1ccc(Cl)cc1	–	–	24	–	·	–	–	–
COc1ccc(C(=O)c2coc3ccc(O)c(CN4CCCCC4)c23)cc1	–	–	47.1	–	–	–	–	–
COc1cccc(/C=C/c2ccccn2)c1O	–	–	17	–	–	–	17	9.9
CC(CN1CCN(CC(C)C(=O)c2ccccc2)CC1)C(=O)c1ccccc1 (configuration not stated)	–	·	·	–	–	–	·	·
CC(C)(C)OC(=O)C[C@@H]1C/C=C\C[C@H](CC(=O)N(CCO)Cc2ccccc2)C(=O)NC[C@@H](c2ccccc2)OC1=O	–	–	·	–	–	–	·	·
C[C@@H]1CN([C@H](C)CO)C(=O)Cc2cc(NS(=O)(=O)c3ccccc3)ccc2O[C@H]1CN(C)C	·	·	·	·	–	·	·	·
Cc1cc(NCc2ccccn2)n2ncc(-c3ccc(Cl)cc3)c2n1	–	–	–	–	·	–	·	·
CC(=O)Nc1cc2c(cc1C(C)=O)OCCO2	–	–	–	–	·	–	·	·
COc1ccc(-c2cc(-c3ccccc3)no2)cc1	–	–	·	–	78	–	·	·
SMILES	KKLEB tox	Mdm2 MdmX PPI	HSP90 inh	CF NFkB inh	LGR2 antag	Peg3 promoter	HSP90 inh confirm	FLuc counter
Cc1noc(C)c1NC(=O)N(C)C[C@@H]1Oc2ccc(NS(=O)(=O)c3cn(C)cn3)cc2CC(=O)N([C@@H](C)CO)C[C@@H]1C	·	·	·	·	–	·	·	·
CO[C@@H]1CN(C)C(=O)c2ccc(NC(C)=O)cc2OC[C@@H](C)N(Cc2cc(-c3ccccc3)on2)C[C@H]1C	·	·	·	·	–	·	·	·
O=C(CCn1c(=S)[nH]c2ccccc2c1=O)NCCc1ccccc1	–	–	59	–	–	–	–	–
Cc1ccc(NC(=O)c2ccc3ncsc3c2)cc1S(=O)(=O)N(C)C	·	–	18.6	·	–	·	23.8	19.6
Cc1cc(C)nc(Sc2ccc([N+](=O)[O-])cc2[N+](=O)[O-])n1	–	–	–	–	–	–	·	·
CCCC(=O)Nc1ccc2c(c1)C(=O)N(C)[C@@H]1CC[C@@H](CC(=O)Nc3cn(C)nc3C)O[C@H]1CO2	·	·	·	·	–	·	·	·
Fc1ccc(-n2nnc(-c3nccs3)n2)cc1	–	–	19.8	–	–	–	31.5	24.6
O=C(NCCc1ccncc1)[C@@H]1[C@@H](CO)[C@@H]2Cn3c(ccc(-c4ccccc4)c3=O)[C@H]1N2	·	·	·	·	–	·	·	·
C[C@@H]1CCCCO[C@@H](CN(C)Cc2ccncc2)[C@@H](C)CN([C@@H](C)CO)C(=O)c2cc(NC(=O)c3ccccc3)ccc2O1	·	·	·	·	–	·	·	·
O=C(Nc1ccccc1)c1ccccc1Oc1ccc(C(F)(F)F)cc1[N+](=O)[O-]	–	–	–	–	–	56.1	·	·
C[C@H](CO)N1C[C@H](C)[C@H](CN(C)C(=O)c2ccc(F)cc2)Oc2ncc(C#C[C@@H](C)O)cc2C1=O	·	·	·	·	–	·	·	·
CCOC(=O)Cn1nnnc1CN(Cc1cccs1)Cc1cc2cc(C)ccc2[nH]c1=O	–	–	–	–	·	–	·	·
CN(C)c1ccc(C2NC(=O)c3ccccc3N2)cc1 (configuration not stated)	–	–	–	–	53.6	–	·	·
C[C@H](CO)N1C[C@H](C)[C@H](CN(C)C(=O)Nc2ccc(F)cc2)Oc2c(NS(=O)(=O)c3ccc(F)cc3)cccc2C1=O	·	·	·	·	–	·	·	·
CCOC(=O)/C(C)=N/NC(=O)c1ccc([N+](=O)[O-])cc1	–	–	–	–	·	–	·	·
O=C(Cc1ccccc1)NNc1c2ccccc2nc2ccccc12	–	–	–	–	–	–	·	·
O=C(NC(=S)Nc1ccccc1O)c1ccc(-c2ccc(Cl)cc2)o1	–	–	–	–	·	–	·	·
O=C(Nc1ccc(N2CCCC2)c(Cl)c1)c1cccnc1	–	–	–	–	·	–	·	·
C[C@H]1CN([C@@H](C)CO)C(=O)c2cc(-c3ccncc3)cnc2O[C@H]1CN(C)C(=O)c1ccncc1	·	·	·	·	–	·	·	·
Cc1cc(=O)n(-c2ccc(O)cc2)[nH]1	–	–	18	–	·	–	–	–
Cc1ccc2ccc(C(Nc3ccccn3)c3ccccc3)c(O)c2n1 (configuration not stated)	–	–	–	–	–	–	·	·
O=S(=O)(c1ccccc1F)N1CCN(c2nc(-c3cccnc3)nc3ccccc23)CC1	–	–	·	–	·	–	·	·
O=C(O)c1cccc(N(CCO)CCO)c1	–	–	–	–	?	–	·	·
CC1CCN(S(=O)(=O)c2ccc3c(c2)oc(=O)n3CC(=O)NCc2ccc3c(c2)OCO3)CC1	–	–	–	–	–	–	·	·
CC(=O)c1nn(-c2cccc(Br)c2)cc1C(=O)c1ccccc1	–	–	–	–	·	–	·	·
O=C1COc2ccc3ccccc3c21	–	–	25	–	–	–	–	–
Cc1ccccc1-c1ccc(=O)n(CC(=O)Nc2ccc(N3CCOCC3)cc2)n1	–	–	43	–	–	–	–	–
